Source: PubChem (National Center for Advancing Translational Sciences (NCATS))
Shown are actives, neighbours in structure and some others; about 6.1% of the full set was active somewhere.
D1 potentiator: enhances dopamine response at the human D1 receptor. potentiation, % at 10 µM. 360,000 tested, 0.036% active. P21728. HEK293 TREx D1 cells, calcium flux, dopamine EC20 potentiation; in the data active means potentiation above about 30%; further: 0% is about no effect
D1 agonist: human D1 receptor agonism; 360,000 tested, 1% active; HEK293 T-REx D1 cells, calcium flux, agonist mode; AID 504660; activation, % at 2 µM; in the data active means activation above about 30%; further: 0% is about no effect
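Tetracycline-induced HEK293 TREx D1 cells, force-coupled to calcium signalling, were dye-loaded with a no-wash calcium kit. Compound was pin-added after a 10 s baseline. Fluorescence was read kinetically at 1 cycle/s for 180 s, with calcium rises flagged as agonism.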
D3 ag: activates the human D3 dopamine receptor; P35462; D3R DiscoveRx beta-arrestin cells, luminescence, 90 min; max activation, %; 410,000 tested, 0.58% active; AID 652048; in the data active means max activation above about 30%; further: 0% is about no effect
Target sequence (P35462 whole entry, looked up): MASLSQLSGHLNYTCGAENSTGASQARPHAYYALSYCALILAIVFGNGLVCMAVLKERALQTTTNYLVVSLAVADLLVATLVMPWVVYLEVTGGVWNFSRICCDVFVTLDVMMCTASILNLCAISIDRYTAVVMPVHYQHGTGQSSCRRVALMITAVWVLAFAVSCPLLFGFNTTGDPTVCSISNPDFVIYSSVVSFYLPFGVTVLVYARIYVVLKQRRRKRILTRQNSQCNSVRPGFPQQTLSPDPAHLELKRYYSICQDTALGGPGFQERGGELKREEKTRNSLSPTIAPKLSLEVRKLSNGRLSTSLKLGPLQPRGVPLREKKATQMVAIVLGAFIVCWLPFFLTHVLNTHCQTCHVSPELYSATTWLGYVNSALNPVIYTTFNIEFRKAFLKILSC
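Agonist-mode cell screen: cells plated at 1500/well and incubated overnight at 37 °C, then exposed to library compounds for 90 min at 37 °C. Detection reagent was added for 30–60 min at room temperature, and luminescence was read.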
DRD3 antagonist: D3 dopamine receptor (human) antagonism. 360,000 tested, 2.5% active. AID 652054. P35462. D3R cells, DiscoveRx beta-arrestin luminescence, antagonist mode; active compounds read low. max response, negative = inhibition, %; in the data active means max response below about -50%; inconclusive means no clear call, values can overlap the other calls; further: on the % scale 0 is the no-effect control and ±100 the full control effect
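Cells plated overnight at 1500 cells/well, then exposed to library compounds with dopamine controls for 90 minutes at 37 degrees C. DiscoveRx reagent added for 30–60 minutes at room temperature; luminescence read, quantitative HTS format.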
D1 antag: antagonists of human D1 dopamine receptor. P21728. HEK293 TREx D1 cells, calcium flux, dopamine EC80; active compounds read low. activity change, negative = inhibition, % at 10 µM. 360,000 tested, 3.2% active; in the data active means activity change below about -30%; further: on the % scale 0 is the no-effect control and ±100 the full control effect
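Cells carrying a force-coupled, tetracycline-inducible human D1 receptor report calcium flux. Each well gets a 10 s baseline, compound with 180 s monitoring, then an EC80 dopamine stimulus with a second 180 s kinetic read.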
* marks the source's active call; other numbers are inactive results; ? = inconclusive; / = no result shown.

SMILES | D1 potentiator | D1 agonist | D3 ag | DRD3 antagonist | D1 antag
CC(C)c1ccc(NC(=O)NCc2ccccn2)cc1 | 3.5 | 4.1 | -4.1 | -13.0 | -33.9*
COc1cc(C=NNC(=O)C(=O)Nc2cccc(Cl)c2)cc(OC)c1O | / | / | -1.0 | 12.9 | /
O=C(c1cccs1)N1CCc2ccccc21 | -0.1 | 5.1 | -16.5 | ? | -6.1
Cc1ccc(NCc2nnc(SCC(=O)N(Cc3ccccc3)C(C)(C)C)o2)c(C)c1 | -3.1 | 1.0 | 9.8 | 28.3 | -44.6*
CSCCCNC(=O)c1ccc(OC2CCN(CCc3ccccc3)CC2)cc1 | -8.8 | 9.3 | -19.5 | -85.2* | -5.1
Cc1c(N)nc([C@H](CC(N)=O)NC[C@H](N)C(N)=O)nc1C(=O)N[C@H](C(=O)N[C@H](C)[C@@H](O)[C@H](C)C(=O)N[C@H](C(=O)NCCc1nc(-c2nc(C(=O)NCCCCN=C(N)N)cs2)cs1)[C@@H](C)O)[C@@H](O[C@@H]1O[C@@H](CO)[C@@H](O)[C@H](O)[C@@H]1O[C@H]1O[C@H](CO)[C@@H](O)[C@H](OC(N)=O)[C@@H]1O)c1cnc[nH]1 | / | / | 12.6 | / | /
COc1ccc(OC)c(C(c2nnnn2CCc2ccccc2)N2CCC(C(N)=O)CC2)c1 (stereo unspecified) | -5.2 | 1.7 | -4.3 | -10.2 | -4.1
Cc1ccc(-n2ncc(C(=O)N3CCN(Cc4ccccc4)CC3)c2C2CCN(C(=O)OC(C)(C)C)CC2)c(C)c1 | -5.5 | -0.9 | 1.3 | / | -20.6
COc1ccccc1-c1nc(SCC(=O)NCc2ccc(C)cc2)c2c(=O)n(C)c(=O)n(C)c2n1 | -0.9 | 0.4 | 2.7 | / | -8.1
OCCNCc1ccc(OCc2ccc(Cl)cc2Cl)cc1 | -4.3 | 29.9 | -10.5 | -23.2 | 4.2
Nc1cccc(NC(=O)c2cccs2)c1 | -0.6 | -0.8 | 0.5 | 17.7 | 8.8
O=C(CCCCn1c(=O)c2ccccc2n(CC(=O)NC2CCCC2)c1=O)NC1CCCC1 | -0.7 | -0.1 | -1.0 | -16.0 | -39.4*
CCOc1ccc(N(CC(=O)Nc2ccccc2CC)S(=O)(=O)c2c(C)noc2C)cc1 | 0.7 | 2.4 | -21.2 | / | -12.0
COCCNC(=O)c1ccc(CN2CCC(Cc3ccccc3)CC2)cc1 | -9.2 | 3.1 | -16.2 | -26.1 | -30.5*
OCC1(Cc2ccccc2)CCCN(Cc2ccc(-c3ccco3)cc2)C1 (stereo unspecified) | -5.7 | 0.5 | -20.2 | -90.4* | 2.1
OC(CCCN1CCCCC1)(c1ccccc1)c1ccccc1 | -3.2 | 3.3 | -97.6 | -100.9* | -34.3*
CCOc1ccc(NC(=O)CSc2oc(-c3ccc(C)cc3)nc2S(=O)(=O)c2ccc(C)cc2)cc1 | -0.2 | 43.8* | 6.0 | / | 15.1
O=C(CN1C(=O)NC(Cc2ccccc2)C1=O)Nc1ccc(OC(F)(F)F)cc1 (stereo unspecified) | 5.0 | 1.4 | 2.7 | 15.2 | 7.7
COc1ccc(NS(=O)(=O)c2cccc(C(=O)NCc3ccccc3CN3CCOCC3)c2)cc1 | / | / | -12.9 | 3.2 | /
COc1ccc(-n2nc(C(=O)Nc3ccc(C(C)=O)cc3)nc2-c2ccccc2)cc1 | -1.6 | 3.9 | -3.3 | / | 19.7
Cc1ccc(C(=O)NCCN2CCC(n3c(=O)[nH]c4ccccc43)CC2)cc1F | / | / | -11.4 | -70.1* | /
Cc1ccc(Cl)cc1NC(=O)N1CCc2cc(S(=O)(=O)N3CCC(C)CC3)ccc21 | -1.8 | 0.3 | -5.0 | / | 4.5
C/C=C/c1ccc(OCCCNC(C)CC)c(OC)c1 (stereo unspecified) | 4.9 | 1.1 | -4.8 | ? | -1.5
C/C(=N/Nc1ccnc2cc(Cl)ccc12)c1ccc(N)cc1 | -8.0 | 11.5 | -56.0 | ? | -41.9*
O=C(COC(=O)CSc1nnc(-c2ccc(Cl)cc2)o1)NCc1ccc2c(c1)OCO2 | -16.8 | 4.0 | -0.3 | 40.0 | -35.6*
SMILES | D1 potentiator | D1 agonist | D3 ag | DRD3 antagonist | D1 antag
Cc1ccc(NC(=O)C2CCN(S(=O)(=O)c3ccc4c(c3)NC(=O)C(C)S4)CC2)c(C)c1 (stereo unspecified) | 0.9 | 8.3 | 3.7 | 5.2 | -40.2*
COc1ccc(OCCNS(=O)(=O)c2ccc3oc4ccccc4c3c2)cc1 | -2.5 | 13.5 | 1.4 | 38.0 | 19.3
O=C1CCC[C@@H]2C[C@@]3(C[C@@H]4CCN1[C@H]24)Nc1cc(Cl)ccc1NC3=NC1CCCCC1 | / | / | -40.3 | -77.6* | /
COc1cccc(-n2cc(C(=O)Nc3ccccc3C(N)=O)c3ccccc3c2=O)c1 | -2.5 | -0.9 | 0.3 | / | -20.8
COc1ccc(CC2(CO)CCN(Cc3ccc(OC(F)(F)F)cc3)CC2)cc1 | -5.3 | 12.1 | -18.6 | -20.1 | 5.7
COc1ccc(C(=O)NC2CC2)cc1OC1CCN(Cc2ccc(NC(C)=O)cc2)CC1 | -4.8 | 0.9 | 14.2 | 1.1 | -6.0
CC(/C=N/NC(=O)Cc1cc(=O)[nH][nH]1)=C\c1ccccc1 | -9.3 | 57.1* | -8.4 | 2.9 | 1.3
Cc1ccccc1CNC(=O)Cc1csc2ccccc12 | -2.9 | -0.7 | -5.4 | / | 0.8
Cc1ccc(C)c(NC(=O)C2(C)CCCN2C(=O)C(C)C)c1 (stereo unspecified) | / | / | 10.1 | 9.1 | /
CCc1ccccc1N(CC)C(=O)C(=O)Nc1ccc2nc3n(c(=O)c2c1)CCCCC3 | -1.2 | -0.9 | 4.7 | / | -3.5
COc1ccccc1CNC(=O)CCc1c(C)c2cc3c(C)coc3cc2oc1=O | -0.9 | 3.2 | -17.9 | / | -0.6
Cn1cnc([N+](=O)[O-])c1S(=O)(=O)Oc1ccccc1 | / | / | -14.9 | -83.8* | /
CCOC(=O)C1CCC(CN(Cc2c(Cl)cccc2Cl)S(=O)(=O)c2ccc(F)cc2)CC1 (stereo unspecified) | -1.0 | 8.6 | 1.3 | / | -38.0*
CCC(C)c1ccccc1OCCCNC1CCCC1 (stereo unspecified) | 1.7 | 38.7* | -3.1 | -82.0* | -33.5*
CCn1cc2nc(SCC(=O)Nc3cc(OC)cc(OC)c3)n(Cc3ccc(Cl)cc3)c(=O)c2n1 | -0.9 | 8.3 | -7.9 | / | -10.5
COc1cccc(OCc2nnc(-c3cccs3)o2)c1 | 1.8 | 1.7 | / | / | -32.0*
CCOC(=O)c1c(NC(=O)CSc2nc3ccc(C)cc3[nH]2)sc2c1CC(C)(C)NC2(C)C | 0.8 | 48.1* | -9.4 | ? | 11.4
CCOC(=O)C(=CNc1cc(Cl)c(-c2ccco2)c(Cl)c1)C(=O)OCC | -1.6 | 10.0 | 1.4 | 0.7 | 5.0
Cc1ccc2cc(CN(CCN3CCCC3)C(=O)Nc3ccccc3)c(=O)[nH]c2c1C | 0.8 | 1.2 | -10.7 | -67.4* | 5.0
COC(C[C@H](O)C[C@@H](O)COCc1ccccc1)OC | -0.1 | 3.8 | -3.1 | -106.9* | 0.9
CC(C)c1ccc(NC(=O)c2cc3c(=O)oc4ccccc4c3s2)cc1 | 0.8 | 0.4 | 0.2 | / | 6.7
CC(=O)c1cccc(NC(=O)c2c(-c3ccccc3)c(-c3ccccc3)nn(C)c2=O)c1 | 3.2 | 2.2 | 10.6 | / | 5.6
Cc1occc1C(=O)N/N=C/C=C/c1ccccc1 | 8.8 | -0.9 | -1.1 | -21.9 | -10.6
CN(CCNC(=O)c1ccc(CS(=O)(=O)c2c(Cl)cccc2Cl)o1)CCc1ccccc1 | -13.4 | 4.5 | -10.2 | ? | -56.5*
